In PubChem BioAssay (EPA / NIEHS) one finds outcome and AC50 data, which are given here for 12 molecules.

Records with an inconclusive call do not appear. Calls of active or inactive are those of the source. Rule for the calls, unless noted: active = hit-call score of the fitted dose curve at least 0.9, where 1 is the maximum; inactive = score below 0.9.

Read-out in test [1]: solute carrier (SLCO1B1), SLCO1B1 (gene 10599)
The experiment in a line: LTEA_HepaRG_SLCO1B1: Life Technologies and Expression Analysis (LTEA) Assay for solute carrier (SLCO1B1) using HepaRG (AID 2283530). The following applies: mRNA level, 48 h; actives raise or lower the signal. Put shortly:
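HepaRG, serum-free induction medium, 48 h dosing, 8-pt half-log from 100 uM, 0.5% DMSO vehicle, duplicates. Readout: SLCO1B1 mRNA, qRT-PCR, ACTB/GAPDH/POLR2A normalization; up or down fit vs DMSO.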

Read-out in test [2]: sulfotransferase 2A1 (SULT2A1), SULT2A1 (gene 6822)
In words: LTEA_HepaRG_SULT2A1: Life Technologies and Expression Analysis (LTEA) Assay for sulfotransferase 2A1 (SULT2A1) using HepaRG (AID 2283531). Particulars: mRNA level, 48 h; actives raise or lower the signal. Put shortly:
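Transcript levels of SULT2A1, quantified by qRT-PCR and normalized to three housekeeping genes, serve as the readout. Human HepaRG cultures receive test chemicals for 48 h at up to 100 uM in half-log steps, with 0.5% DMSO vehicle.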

Read-out in test [3]: Transforming Growth Factor (TGFA), TGFA (gene 7039)
In words: LTEA_HepaRG_TGFA: Life Technologies and Expression Analysis (LTEA) Assay for Transforming Growth Factor (TGFA) using HepaRG (AID 2283532). Particulars: mRNA level, 48 h; actives raise or lower the signal. Put shortly:
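Differentiated HepaRG cells exposed 48 hours in serum-free induction medium, 0.5% DMSO vehicle, 8-point half-log series from 100 uM, in duplicate. TGFA mRNA by TaqMan qRT-PCR, normalised to ACTB, GAPDH, POLR2A; bidirectional fit versus DMSO.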

Read-out in test [4]: Transforming Growth Factor (TGFB1), TGFB1 (gene 7040)
The experiment in a line: LTEA_HepaRG_TGFB1: Life Technologies and Expression Analysis (LTEA) Assay for Transforming Growth Factor (TGFB1) Transporter using HepaRG (AID 2283533). Particulars: mRNA level, 48 h; actives raise or lower the signal. In outline: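 HepaRG, 48 h post-plating, switched to serum-free induction medium; chemicals 100 uM top, half-log, 8 pts, 0.5% DMSO, dup; 48 h exposure; RNA → Fluidigm TaqMan qRT-PCR; norm ACTB/GAPDH/POLR2A; bidirectional fit vs DMSO.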

Read-out in another test: TIMP1, TIMP1 (gene 7076)
In words: LTEA_HepaRG_TIMP1: Life Technologies and Expression Analysis (LTEA) Assay for TIMP1 using HepaRG (AID 2283534).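 For outcome: TaqMan qRT-PCR signal normalized to ACTB GAPDH and POLR2A housekeeping genes.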 Particulars: mRNA level, 48 h; actives raise or lower the signal. Put shortly: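 Readout is TIMP1 mRNA level measured by qRT-PCR and normalized to three housekeeping genes. Human HepaRG cells were treated for 48 h in duplicate at eight concentrations up to 100 uM (0.5% DMSO); gain or loss fitted against DMSO.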

Read-out in test [5]: Tumor necrosis factor receptor 1 (TNFRSF1A), TNFRSF1A (gene 7132)
In words: LTEA_HepaRG_TNFRSF1A: Life Technologies and Expression Analysis (LTEA) Assay for Tumor necrosis factor receptor 1 (TNFRSF1A) using HepaRG (AID 2283535). Particulars: mRNA level, 48 h; actives raise or lower the signal. Put shortly: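 Read-out is TNFRSF1A transcript level by TaqMan qRT-PCR, normalized to three housekeeping genes, scored as gain or loss of signal versus 0.5% DMSO. Human HepaRG cells received test chemicals for 48 h at up to 100 uM (half-log series).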

Read-out in test [6]: Thyroid Hormone Responsive (THRSP), THRSP (gene 7069)
The experiment in a line: LTEA_HepaRG_THRSP: Life Technologies and Expression Analysis (LTEA) Assay for Thyroid Hormone Responsive (THRSP) using HepaRG (AID 2283536). The following applies: mRNA level, 48 h; actives raise or lower the signal. In outline: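 Differentiated HepaRG cells treated 48 h in serum-free induction medium with 8 half-log concentrations up to 100 uM (0.5% DMSO), duplicates. THRSP mRNA by TaqMan qRT-PCR normalised to ACTB, GAPDH, POLR2A; bidirectional fit versus DMSO.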

Read-out in test [7]: UDP glucuronosyltransferase (UGT1A1), UGT1A1 (gene 54658)
The experiment in a line: LTEA_HepaRG_UGT1A1: Life Technologies and Expression Analysis (LTEA) Assay for UDP glucuronosyltransferase (UGT1A1) using HepaRG (AID 2283538). Particulars: mRNA level, 48 h; actives raise or lower the signal. In outline:
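Differentiated human HepaRG cells in serum-free induction medium were exposed in duplicate for 48 h to eight half-log concentrations up to 100 uM in 0.5% DMSO. UGT1A1 mRNA was quantified by TaqMan qRT-PCR, normalized to ACTB, GAPDH and POLR2A, and fitted bidirectionally against DMSO.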

Read-out in test [8]: UDP glucuronosyltransferase (UGT1A6), UGT1A6 (gene 54578)
The experiment in a line: LTEA_HepaRG_UGT1A6: Life Technologies and Expression Analysis (LTEA) Assay for UDP glucuronosyltransferase (UGT1A6) using HepaRG (AID 2283539). Particulars: mRNA level, 48 h; actives raise or lower the signal. Put shortly: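 HepaRG, 48 h post-plating switch to serum-free induction medium; chemical 48 h, 100 uM top, half-log x8, duplicate, 0.5% DMSO. Phenobarbital 1mM induction control. UGT1A6 mRNA by TaqMan qRT-PCR; gain/loss fit vs DMSO.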

Read-out in test [9]: X-box binding protein 1 (XBP1), XBP1 (gene 7494)
The experiment in a line: LTEA_HepaRG_XBP1: Life Technologies and Expression Analysis (LTEA) Assay for X-box binding protein 1 (XBP1) using HepaRG (AID 2283540). The following applies: mRNA level, 48 h; actives raise or lower the signal. Put shortly:
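Transcript levels of XBP1, measured by qRT-PCR and normalised to three housekeeping genes, were fitted bidirectionally relative to 0.5% DMSO controls. Human HepaRG cells received eight-point half-log dilutions from 100 uM for 48 h.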

Test [10] in a line: LTEA_HepaRG_LDH_cytotoxicity: Cytotoxicity Assessment in the Life Technologies and Expression Analysis (LTEA) Assay (AID 2283563; active = hit-call score of the fitted dose curve at least 0.9, where 1 is the maximum;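 for AC50: LDH activity released into spent culture medium as a marker of cell death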). Put shortly: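 Cells were thawed and plated for 48 h. Medium was then replaced with serum-free induction medium. Chemicals (8 half-log points, maximum 100 uM, 0.5% DMSO) were added in duplicate for 48 h, after which spent medium was assayed for LDH.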

The nature of test [11]: ATG_XTT_Cytotoxicity: Cytotoxicity Assessment in the Attagene TRANS-FACTORIAL HepG2 Assay (AID 2283584; active = hit-call score of the fitted dose curve at least 0.9, where 1 is the maximum;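 for AC50: cells exposed to compound for 24 h before reading; active means loss of viability signal versus DMSO baseline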). Put shortly: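 Cells: human HepG2, transiently transfected with MRTU reporter constructs. Exposure 24 h. Readout: XTT, cell number. Baseline/neg ctrl DMSO; loss-of-signal scored.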
Read-out in test [12]: Cellular tumor antigen p53 (Homo sapiens) (UniProt P04637)
In words: LTEA_HepaRG_TP53: Life Technologies and Expression Analysis (LTEA) Assay for Tumor Protein P53 (TP53) using HepaRG (AID 2283537). Particulars: mRNA level, 48 h; actives raise or lower the signal. In outline: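 Gain or loss of TP53 mRNA signal is scored relative to 0.5% DMSO after 48 h chemical treatment of HepaRG liver cells, tested in duplicate at eight half-log concentrations up to 100 uM.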

Cellular tumor antigen p53 (Homo sapiens), sequence (P04637 whole entry, looked up): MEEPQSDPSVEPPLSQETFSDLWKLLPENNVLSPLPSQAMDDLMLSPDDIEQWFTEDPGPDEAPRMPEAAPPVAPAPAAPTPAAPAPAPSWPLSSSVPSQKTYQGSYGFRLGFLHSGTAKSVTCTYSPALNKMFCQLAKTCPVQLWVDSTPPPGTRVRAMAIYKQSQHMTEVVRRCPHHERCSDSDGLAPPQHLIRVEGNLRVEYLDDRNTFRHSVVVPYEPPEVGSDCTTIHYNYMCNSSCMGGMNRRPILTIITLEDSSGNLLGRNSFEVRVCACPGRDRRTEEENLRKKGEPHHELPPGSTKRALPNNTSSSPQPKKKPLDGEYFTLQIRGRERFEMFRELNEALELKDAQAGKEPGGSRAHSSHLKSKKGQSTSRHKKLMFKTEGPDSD

Regarding `CSc1ccc(Oc2ccc(S(N)(=O)=O)cc2CN(C)C)cc1C`, the outcome in [1] is “inactive”; in test [2] it was “inactive”; in test [3] it was “inactive”; in test [4], “inactive”; in the test with TIMP1, TIMP1 (gene 7076), “inactive”; in [5], “inactive”. The molecule was called inactive in test [6], in test [7], in test [8] and in test [9]. In [10], the AC50 was 81.4 µM (active).

Turning to `Cc1ccc(-c2cc(C(F)(F)F)nn2-c2ccc(S(N)(=O)=O)cc2)cc1`, the call in [1] and in test [6] was inactive. In addition, the AC50 was 83.6 µM (active) in [2]; 73.1 µM (active) in [3]; 84.2 µM (active) in test [4]; 88 µM (active) with TIMP1, TIMP1 (gene 7076); 93.5 µM (active) in [5]; 86.3 µM (active) in test [7]. Besides, the concentration at half-maximal activity (AC50) in [8] was 71.6 µM (active); in test [9], 50 µM (active); in [10], 74.4 µM (active); in test [11], 149 µM (active).

As for `CCCCOC(=O)CCCCC(=O)OCCCC`, the outcome is “inactive” in test [1]; “inactive” in [2]; “inactive” in test [3]; “inactive” in test [4]; “inactive” in the test with TIMP1, TIMP1 (gene 7076); “inactive” in test [5]. In addition, the outcome in [6], in [7], in test [8] and in [10] was inactive.

Take `O=C(O)CC(O)(CC(=O)O)C(=O)O`: the outcome is “inactive” in [1]; “inactive” in [2]; “inactive” in [3]; “inactive” in [4]; “inactive” with TIMP1, TIMP1 (gene 7076); “inactive” in test [5]. The outcome in test [12], in [7], in [8], in test [9] and in test [10] was inactive.

For the molecule `O=C(NS(=O)(=O)/C=C/c1cccs1)c1ccc(F)cc1Br`, the outcome in test [1] was “inactive”; in [2], “inactive”; in test [3] it was “inactive”; in [4], “inactive”; with TIMP1, TIMP1 (gene 7076) it was “inactive”; in test [5], “inactive”. Besides, the call in [8] and in test [10] was inactive. Further, the concentration at half-maximal activity (AC50) in [7] was 14 µM (active).

For `C/C=C/c1ccc(OC)cc1`, the outcome in test [1] is “inactive”; in [2], “inactive”; in [3] it was “inactive”; in [4], “inactive”; with TIMP1, TIMP1 (gene 7076) it was “inactive”; in test [5], “inactive”. In addition, the molecule was classed as inactive in test [7], in test [8], in test [9], in [10] and in [11].

As to `CC(COCC(C)OC(=O)c1ccccc1)OC(=O)c1ccccc1` (stereo not given), the outcome was “inactive” in test [1]; “inactive” in [2]; “inactive” in test [3]; “inactive” in [4]; “inactive” with TIMP1, TIMP1 (gene 7076); “inactive” in test [5]. The result in test [7], in [8] and in test [10] was inactive.

`NC=O`: the outcome was “inactive” in test [1]; “inactive” in test [2]; “inactive” in [3]; “inactive” in test [4]; “inactive” in the test with TIMP1, TIMP1 (gene 7076); “inactive” in [5]. For the same molecule, the molecule was called inactive in test [7], in test [8], in test [10] and in test [11].

Consider `Cc1cn([C@H]2C=C[C@@H](CO)O2)c(=O)[nH]c1=O`, for which the outcome in test [1] is “inactive”; in test [2], “inactive”; in test [3], “inactive”; in test [4] it was “inactive”; in the test with TIMP1, TIMP1 (gene 7076), “inactive”; in test [7], “inactive”. In addition, the molecule was called inactive in test [8], in test [9], in [10] and in test [11].

For the molecule `CC(C)NCC(O)c1ccc(O)c(O)c1` (stereo not given), the half-maximal activity concentration (AC50) in test [1] was 0.136 µM (active); in test [2], 0.194 µM (active); in test [6], 0.179 µM (active); in [7] it was 0.111 µM (active). The molecule was called inactive in test [3], in [4], in test [5] and in test [8].

With `CC(C)c1cccc(C(C)C)c1`, the outcome in test [1] was “inactive”; in test [2], “inactive”; in [3], “inactive”; in [4] it was “inactive”; with TIMP1, TIMP1 (gene 7076), “inactive”; in test [5], “inactive”. Besides, the molecule was called inactive in test [7], in [8] and in [10].

Consider `O=C(N[C@@H](c1ccccc1)[C@@H]1CCCCN1)c1cccc(C(F)(F)F)c1Cl`, for which the AC50 in test [1] was 37.1 µM (active); in test [2], 78.9 µM (active); in test [4], 82.3 µM (active); in [5], 82.2 µM (active); in test [7], 57.7 µM (active); in test [8], 69.1 µM (active). Also, in [10], the concentration at half-maximal activity (AC50) was 43 µM (active). The outcome in test [3] was “inactive”; in the test with TIMP1, TIMP1 (gene 7076) it was “inactive”; in test [9], “inactive”.

As a reminder, the AC50 is the midpoint of the concentration-response curve, whichever way the signal moves.
